This is a sample that favours compounds with a hit; in the whole collection about 2.4% have one here.
TDP1 block = inhibitors of human tyrosyl-DNA phosphodiesterase TDP1 | Q9NUW8 | recombinant TDP1, AlphaScreen DNA substrate cleavage | Potency, µM (titrated, usually from 130 µM), inactives show at the top dose activity change, negative = inhibition, hits mostly inhibitors | actives 0.28% (n = 350,000); note: % is set by controls: 0 for no effect and ±100 for the full control effect; nearly all actives have a fitted effect of over 40% in size
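Enzyme-compound mixtures sat 15 min at room temperature, followed by a 5 min reaction with 15 nM final substrate and 10 min with AlphaScreen beads. Recombinant human Tdp1 was used at 1 nM final.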
FEN1 inh = blocks human flap endonuclease 1. P39748. actives 0.35% (n = 390,000). Potency, µM (titrated, usually from 114 µM), for inactives: top-dose activity change, negative = inhibition, usual class: inhibitors. Recombinant FEN1 flap cleavage, fluorescence, 15 min; note: % is set by controls: 0 for no effect and ±100 for the full control effect; nearly all actives have a fitted effect of over 65% in size
Target sequence (P39748 whole entry, looked up): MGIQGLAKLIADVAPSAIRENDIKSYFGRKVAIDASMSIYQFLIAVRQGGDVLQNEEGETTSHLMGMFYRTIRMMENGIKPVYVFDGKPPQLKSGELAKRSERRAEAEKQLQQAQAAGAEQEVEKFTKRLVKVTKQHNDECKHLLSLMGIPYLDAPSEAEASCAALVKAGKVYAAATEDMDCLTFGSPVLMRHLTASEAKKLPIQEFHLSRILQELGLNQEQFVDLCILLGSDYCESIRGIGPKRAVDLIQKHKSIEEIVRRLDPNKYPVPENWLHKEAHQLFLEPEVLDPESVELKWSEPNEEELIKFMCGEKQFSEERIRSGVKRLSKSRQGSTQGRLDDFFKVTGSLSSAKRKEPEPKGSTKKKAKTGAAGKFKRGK
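In this screen, 50 nM flap DNA substrate was added to 10 nM FEN1 pretreated with compound for 15 min at room temperature; cleavage was followed with reads at 0 and 15 min, and Hill fitting gave concentration–response parameters.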
Pol eta inh = DNA polymerase eta (human) inhibition; recombinant Pol eta, fluorescent DNA replication assay; Potency, µM (doses to about 114 µM), for the others: at the top dose activity change, negative = inhibition, usual class: inhibitors; actives 1.2% (n = 390,000); note: % is set by controls: 0 for no effect and ±100 for the full control effect
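Pol eta (10 nM) was preincubated with compounds for 15 min at room temperature, after which fluorescent replication substrate (50 nM final) was added to start the reaction. Fluorescence was read kinetically at 0 and 10 min.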
Pol beta inh = inhibitors of human DNA polymerase beta | P06746 | Pol beta primer extension/strand displacement, fluorescence kinetic | Potency, µM (series often up to 114 µM), inactives show at the top dose activity change, negative = inhibition, hits mostly inhibitors | actives 1.3% (n = 340,000); note: % is set by controls: 0 for no effect and ±100 for the full control effect
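Pol beta (10 nM) and compounds were preincubated 15 min at room temperature, then 50 nM substrate (final) started primer extension/strand displacement. Reads were taken at 0 and 10 min; concentration-response data were fitted to a four-parameter Hill equation.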
Pol kappa inh = DNA polymerase kappa (human) inhibition; actives 0.53% (n = 400,000); Potency, µM (titrated, usually from 107 µM), for the others: at the highest dose activity, negative = inhibition, usual class: inhibitors; Q9UBT6; AID 588579; purified Pol kappa, fluorescent DNA synthesis assay, 10 min; note: % is set by controls: 0 for no effect and ±100 for the full control effect
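10 nM Pol kappa preincubated 15 min at room temperature with compounds, then reaction started with substrate at 50 nM final. Fluorescence read kinetically at 0 and 10 min; buffer-only wells served as negative control.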
POLI inh = DNA polymerase iota (human) inhibition | actives 1% (n = 390,000) | AID 588590 | Q9UNA4 | Pol iota fluorescent replication assay, 10 min | Potency, µM (highest dose often 115 µM), for inactives: at the top dose activity, negative = inhibition, most hits filed as inhibitors
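Pol iota at 10 nM preincubated 15 min with compounds at room temperature; reaction started with fluorescent substrate, 50 nM final. Fluorescence read kinetically at 0 and 10 min; buffer-only wells as negative control.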
An asterisk follows results filed as active; [ ] = remark or other dose. Calls come from the whole dose curve; as a rule, active = well fitted curve in the direction sought with a large enough effect; inconclusive = small, poorly fitted or top-dose-only effect, or another doubt; inactive = no such curve, though single readings can be large; an effect the other way counts as inactive or inconclusive. Potency is the fitted concentration of half-maximal effect.

Screening Cc1ccc(-c2nn3c(C)nnc3s2)cc1NC(=O)c1ccc(-c2ccc(Cl)cc2Cl)o1 returned FEN1 inh 56.2µM*, Pol eta inh inconclusive, Pol beta inh 3.98µM*, Pol kappa inh inconclusive and POLI inh inconclusive.
Screening CCN(C(=O)COC(=O)c1ccc([N+](=O)[O-])o1)c1cccc2ccccc12 returned TDP1 block 4.7%, FEN1 inh 28.2µM*, Pol eta inh inconclusive, Pol kappa inh -17.8% and POLI inh -19.9%.
`NC(=O)CC[C@@H]1NC(=O)[C@H](CO)NC(=O)c2cc([N+](=O)[O-])cc(I)c2NCCC[C@@H](C(N)=O)NC(=O)[C@H](Cc2ccc(O)cc2)NC1=O` gave TDP1 block 5.3%, FEN1 inh -10.2%, Pol eta inh 89.1µM*, Pol beta inh -0.4%, Pol kappa inh -12.4% and POLI inh inconclusive.
CCC(=O)c1ccc2c(c1)N(CCCN1CCN(CCO)CC1)c1ccccc1S2 was read as Pol kappa inh -0.2%[19.4 µM].
`CCOc1ccc(-c2cc(C)n3nc(C(=O)Nc4cc(Cl)ccc4O)cc3n2)cc1` gave TDP1 block 0.0%, FEN1 inh -20.0%, Pol eta inh inconclusive, Pol beta inh 7.08µM*, Pol kappa inh -69.3% and POLI inh 79.4µM*.
For O=C(O)[C@@H]1C[C@H](C(=O)O)N1 the results were TDP1 block 11.8%[56.1 µM], FEN1 inh 28.6%[57.1 µM], Pol eta inh -1.5%[57.1 µM], Pol beta inh 15.6%[57.1 µM], Pol kappa inh inconclusive and POLI inh inconclusive.
Screening CC(=O)Nc1cccc(NC(=O)Cc2cccs2)c1 returned TDP1 block -4.5%, FEN1 inh 12.9%, Pol eta inh 35.5µM*, Pol beta inh -13.4%, Pol kappa inh -19.7% and POLI inh inconclusive.
For CCN(CC)S(=O)(=O)c1cc(NC(=O)CSc2nnc(N)s2)ccc1C the results were TDP1 block 0.8%, FEN1 inh -2.3%, Pol eta inh -4.5%, Pol kappa inh -3.9% and POLI inh -3.5%.
Screening COc1ccc(/C=C2\SC(=S)N(CC3CCCO3)C2=O)cc1 (stereo not given) returned TDP1 block 8.7%, FEN1 inh 9.7%, Pol eta inh -17.4%, Pol beta inh -3.7%, Pol kappa inh -1.1% and POLI inh 122.4%.
CN(C)c1cccc(S(=O)(=O)N2CCN(S(=O)(=O)c3ccc4c(c3)OCCO4)CC2)c1 was read as TDP1 block -2.9%.
For O=c1cc(-c2ccc(O)cc2)oc2c(-c3c(O)cc(O)c4c(=O)cc(-c5ccc(O)cc5)oc34)c(O)cc(O)c12 the results were TDP1 block -0.8%, FEN1 inh inconclusive, Pol eta inh 25.1µM*, Pol kappa inh inconclusive and POLI inh inconclusive.
For COC(=O)c1ccc2c(c1)N(CC(=O)Nc1ccc(C)cc1Cl)C(=O)c1ccccc1S2 the results were TDP1 block 0.6%, FEN1 inh -3.6%, Pol eta inh -11.1%, Pol beta inh inconclusive, Pol kappa inh -1.3%[60.1 µM] and POLI inh 38.7%.
`Oc1nc(Nc2ccc(Cl)cc2Cl)sc1/C=C1\C=Nc2ccccc21` gave TDP1 block -2.8%, FEN1 inh inconclusive, Pol eta inh 14.1µM*, Pol beta inh inconclusive, Pol kappa inh -26.2% and POLI inh inconclusive.
Screening CCc1ccc(CNC(=O)c2cc3c(s2)-c2ccccc2OC3)cc1 returned FEN1 inh -18.3%, Pol eta inh -4.5%, Pol beta inh 50.1µM*, Pol kappa inh inconclusive and POLI inh 79.4µM*.
`O=C1NC(c2cccc(Br)c2)=N/C1=C\c1ccco1` gave TDP1 block 1.1%, FEN1 inh -2.6%, Pol eta inh 3.9%, Pol beta inh 44.7µM*, Pol kappa inh -84.6% and POLI inh 25.1µM*.
Screening CN(C)c1ccc(C(=O)Oc2cc(O/N=[N+](\[O-])N(C)C)c([N+](=O)[O-])cc2[N+](=O)[O-])cc1 returned FEN1 inh inconclusive, Pol kappa inh -10.9% and POLI inh 36.7%.
`CN(C)c1ccc(C=c2c3cc([N+](=O)[O-])ccc3n3c2cc(-c2ccccc2)[n+]3C)cc1` gave FEN1 inh 56.2µM*, Pol eta inh 0.3%, Pol kappa inh -24.2% and POLI inh inconclusive.

Screens: PubChem BioAssay, National Center for Advancing Translational Sciences (NCATS)
